Inhibition data for 57 molecules are collected here from PubChem BioAssay AID504329 (Southern Research Specialized Biocontainment Screening …, 2011).

Each structure is given as a SMILES string. The whole screen tested about 340,000 compounds, of which about 1,000 (0.29%) were called active. Rule as the data show it: inconclusive = inhibition above about 27% without an active follow-up result; inactive = below that. Only a sample is shown. Measured potencies and affinities stand elsewhere.

This assay can be described thus: H1N1 influenza NS1A inhibitors, functional cell based assay (AID 504329). To be noted: percent inhibition, at 12.5 µM, hits give high values.
Usually inhibition stands for the change of the read-out against control, counted positive when it falls. Take `COc1cccc2cc(CC(=O)c3ccccc3)c(=O)oc12`: the inhibition was -8.03% (inactive).

For the molecule `COc1ccc(-c2oc(=O)c3cc(OC)c(OC)cc3c2C#CCCCO)cc1`, the inhibition is 6.01% (inactive).

As to `COc1ccc(CCNC(=O)CCCCCN2C(=O)c3ccccc3C2=O)cc1OC`, the inhibition was -8.38% (inactive).

`Cc1cc(OCC(=O)NCc2ccncc2)c2c3c(c(=O)oc2c1)CCCC3`: the inhibition is -0.56% (inactive).

Regarding `NC(=O)C1CCCc2c1n(Cc1ccccc1)c1ccccc21` (configuration not stated), the inhibition is 1.35% (inactive).

As for `CN(c1ccc(OCC(=O)OCC(=O)Nc2ccc(OC(F)F)cc2)cc1)S(=O)(=O)c1cccs1`, the inhibition was -3.07% (inactive).

Regarding `Cn1c(C(=O)NCCCN2CCN(c3ccccc3F)CC2)cc2c(=O)n(C)c3ccccc3c21`, the inhibition was 2.56% (inactive).

Regarding `C/C(=N/NC(=O)c1ccccn1)c1ccncc1`, the inhibition was 19.9% (inactive).

For the molecule `C/C(=N\Nc1ccc(Cl)cc1)c1ccccn1`, the inhibition is -19.3% (inactive).

As to `Cc1sc2ncnc(N/N=C/c3ccccc3O)c2c1C`, the inhibition was 12.5% (inactive).

Take `C/C(=N/NC(=O)c1ccccn1)c1c[nH]c2ccccc12`: the inhibition is 9.32% (inactive).

As for `C/C(=N/NC(=O)c1ccncc1)c1c[nH]c2ccccc12`, the inhibition was 3.5% (inactive).

As to `Cc1sc2ncnc(Nc3ccccc3)c2c1C`, the inhibition is 1.18% (inactive).

As to `C/C(=N\Nc1ncc(Cl)cc1Cl)c1ccc(C#N)cc1`, the inhibition is -7.31% (inactive).

On to `O=C(N/N=C(\c1ccccc1)c1ccccn1)c1ccccc1Cl`, for which the inhibition is 7.83% (inactive).

For `Nc1cc(N)nc(SCC(=O)NCc2ccco2)n1`, the inhibition was 0.81% (inactive).

Turning to `CN(C(=O)Oc1ccc([N+](=O)[O-])cc1)c1ccccc1`, the inhibition was 5.58% (inactive).

As to `COCCn1c(=O)[nH]c2cc(C(=O)N3CCN(c4cccc(C(F)(F)F)c4)CC3)ccc2c1=O`, the inhibition is 4.36% (inactive).

As to `O=C1NC2NC(=O)N(C(Cc3ccccc3)C(=O)O)C2N1` (configuration not stated), the inhibition is 7.19% (inactive).

Regarding `COc1ccc(C(=O)COC(=O)c2ccccn2)cc1OC`, the inhibition is 2.06% (inactive).

On to `O=C(COC(=O)c1ccccn1)c1ccc(Br)cc1`, for which the inhibition was 13.3% (inactive).

For `C/C(=N\Nc1ccc(Cl)c(C(=O)O)c1)c1ccccn1`, the inhibition is -11.6% (inactive).

Take `Clc1ccccc1N=Nc1ccccn1`: the inhibition was 2.66% (inactive).

On to `O=C1CC(=C(c2ccccc2)c2ccccc2)C(=O)N1CCCCN1CCN(c2ccccc2)CC1`, for which the inhibition was 0.53% (inactive).

For the molecule `COc1cc(/C=C/C(=O)Nc2cccc(S(=O)(=O)N3CCOCC3)c2)ccc1OCC#N`, the inhibition is -0.73% (inactive).

`CN(C(=O)CN1C(=O)c2cc(Cl)c(Cl)cc2C1=O)C1CCS(=O)(=O)C1` (configuration not stated): the inhibition was -4.84% (inactive).

Take `CCn1nc([N+](=O)[O-])c(C(C#N)c2nc3ccccc3n2C)c(Cl)c1=O` (configuration not stated): the inhibition was 0.82% (inactive).

Regarding `Cn1nc([N+](=O)[O-])c(C(C#N)c2nc3ccccc3n2C)c(Cl)c1=O` (configuration not stated), the inhibition is 3.66% (inactive).

Turning to `Cn1nc([N+](=O)[O-])c(C(C#N)c2ccccn2)c(Cl)c1=O` (configuration not stated), the inhibition was 7.2% (inactive).

As to `CCCn1nc([N+](=O)[O-])c(C(C#N)c2nc3ccccc3o2)c(Cl)c1=O` (configuration not stated), the inhibition was 17.6% (inactive).

Turning to `Cc1cc(C)cc(NC(=O)C(OC(=O)c2sccc2C)c2ccccc2)c1` (configuration not stated), the inhibition is -3.16% (inactive).

Consider `COc1ccc(S(=O)(=O)N2CCCC2C(=O)NCc2ccccc2Cl)cc1` (configuration not stated), for which the inhibition is -6.48% (inactive).

With `CC1(C)CC(=O)C2=C(C1)OC(=O)CC2c1cccs1` (configuration not stated), the inhibition was -6.75% (inactive).

With `CCN(CC)S(=O)(=O)c1ccc(Cl)c(NC(=O)COC(=O)c2c(C)noc2C)c1`, the inhibition was -8.29% (inactive).

As for `COc1ccc2nc(SC(C)C(=O)NCC(=O)Nc3ccc(F)c(F)c3F)[nH]c2c1` (configuration not stated), the inhibition was -9.36% (inactive).

Take `C/C(=N\NC(=O)CN1CCN(Cc2ccccc2)CC1)c1cccs1`: the inhibition was 0.29% (inactive).

Turning to `O=C(CNC(=O)c1ccccc1F)OCCCOC(=O)CNC(=O)c1ccccc1F`, the inhibition was -5.51% (inactive).

With `NC(=O)COC(=O)/C=C/c1ccc(S(=O)(=O)N2CCCCCC2)cc1`, the inhibition is 5.4% (inactive).

As to `C[C@H]1CCC[C@]2(O[C@H](CCO)C[C@@H](O)[C@@H]2O)O1`, the inhibition was -6.34% (inactive).

In the case of `Cc1nc(C(F)(F)F)c(C(=O)N/N=C(\N)c2cccnc2)s1`, the inhibition is -4.6% (inactive).

As for `Cc1nc(C(F)(F)F)c(C(=O)NC(=O)Nc2ccccc2)s1`, the inhibition was -2.55% (inactive).

Take `COc1ccccc1Oc1ncnc2c1cnn2-c1ccccc1`: the inhibition was -2.97% (inactive).

Turning to `CCOC(=O)N1CCc2c(sc(NC(=O)C3COc4ccccc4O3)c2C(N)=O)C1` (configuration not stated), the inhibition is -11.4% (inactive).

Take `C#CCOCCOCCOCCNc1nc(N2CCN(C(=O)CCCCCCCCCCNC(=O)[C@H]([C@@H](C)CC)n3cc(CCCCCN)nn3)CC2)nc(N2CCN(C(=O)CCCCCCCCCCNC(=O)[C@H](CO)n3cc(CCCCCN)nn3)CC2)n1`: the inhibition was 22.1% (inactive).

`C#CCOCCOCCOCCNc1nc(N2CCN(C(=O)CCCCCCCCCCNC(=O)[C@H]([C@@H](C)CC)n3cc(CCCCN=C(N)N)nn3)CC2)nc(N2CCN(C(=O)CCCCCCCCCCNC(=O)[C@H](CO)n3cc(CCCSC)nn3)CC2)n1`: the inhibition was -16.7% (inactive).

For the molecule `O=C(COC(=O)c1ccc2ncsc2c1)NC(=O)c1ccccc1`, the inhibition is -8.75% (inactive).

For the molecule `N#CC(c1ccccc1)c1cnccn1` (configuration not stated), the inhibition is -11% (inactive).

For the molecule `COc1ccccc1N/N=C/c1c(CO)cnc(C)c1O`, the inhibition was 2.27% (inactive).

`Oc1ccc(/C=N/Nc2ccc(C(F)(F)F)cn2)cc1`: the inhibition was 13.7% (inactive).

As for `Cc1ncc(CO)c(/C=N/NC(=S)Nc2ccc(Cl)c(Cl)c2)c1O`, the inhibition is 2.53% (inactive).

For `Cc1ncc(CO)c(/C=N/NC(=S)Nc2ccc(C(C)C)cc2)c1O`, the inhibition was 11.8% (inactive).

In the case of `Cc1ncc(CO)c(/C=N/Nc2cccc(Cl)n2)c1O`, the inhibition is -2.98% (inactive).

On to `COc1cc(/C=N/Nc2ccc(C(F)(F)F)cn2)cc(OC)c1O`, for which the inhibition was -10.9% (inactive).

Consider `COc1ccccc1N(C(=O)c1ccco1)C(C(=O)NC1CCCCC1)c1cc(OC)c(OC)c(OC)c1` (configuration not stated), for which the inhibition is 7.04% (inactive).

For the molecule `CC(C)=C1C2CCC1C1C(=O)N(NC(=O)COc3ccc(C(C)(C)C)cc3)C(=O)C21` (configuration not stated), the inhibition is 4.52% (inactive).

For `Cc1ccc(-c2nnn(CCOc3cccc(Br)c3)n2)cc1`, the inhibition is -6.07% (inactive).

In the case of `c1ccc2nc3[nH]cnc3nc2c1`, the inhibition was 1.88% (inactive).
